Consider 10 compounds from ChEMBL document CHEMBL3988442, “University of Dundee, Small-Polar-MMV Screening Library” (2021).

Holding throughout (design): scale not given: direction of the effect not stated beside the values
The target in experiment [1] is Protein translocase subunit SecA (Escherichia coli (strain K12)) (UniProt P10408). Description: Assay to Identify E. coli SecA ATPase Inhibitors. Particulars: 30 µM. It counts as functional.
Experiment [2] addresses T1, Ubiquitin-activating enzyme e1, putative (Leishmania donovani (strain BPK282A1)) (UniProt E9BSI1).
T1 sequence (whole entry): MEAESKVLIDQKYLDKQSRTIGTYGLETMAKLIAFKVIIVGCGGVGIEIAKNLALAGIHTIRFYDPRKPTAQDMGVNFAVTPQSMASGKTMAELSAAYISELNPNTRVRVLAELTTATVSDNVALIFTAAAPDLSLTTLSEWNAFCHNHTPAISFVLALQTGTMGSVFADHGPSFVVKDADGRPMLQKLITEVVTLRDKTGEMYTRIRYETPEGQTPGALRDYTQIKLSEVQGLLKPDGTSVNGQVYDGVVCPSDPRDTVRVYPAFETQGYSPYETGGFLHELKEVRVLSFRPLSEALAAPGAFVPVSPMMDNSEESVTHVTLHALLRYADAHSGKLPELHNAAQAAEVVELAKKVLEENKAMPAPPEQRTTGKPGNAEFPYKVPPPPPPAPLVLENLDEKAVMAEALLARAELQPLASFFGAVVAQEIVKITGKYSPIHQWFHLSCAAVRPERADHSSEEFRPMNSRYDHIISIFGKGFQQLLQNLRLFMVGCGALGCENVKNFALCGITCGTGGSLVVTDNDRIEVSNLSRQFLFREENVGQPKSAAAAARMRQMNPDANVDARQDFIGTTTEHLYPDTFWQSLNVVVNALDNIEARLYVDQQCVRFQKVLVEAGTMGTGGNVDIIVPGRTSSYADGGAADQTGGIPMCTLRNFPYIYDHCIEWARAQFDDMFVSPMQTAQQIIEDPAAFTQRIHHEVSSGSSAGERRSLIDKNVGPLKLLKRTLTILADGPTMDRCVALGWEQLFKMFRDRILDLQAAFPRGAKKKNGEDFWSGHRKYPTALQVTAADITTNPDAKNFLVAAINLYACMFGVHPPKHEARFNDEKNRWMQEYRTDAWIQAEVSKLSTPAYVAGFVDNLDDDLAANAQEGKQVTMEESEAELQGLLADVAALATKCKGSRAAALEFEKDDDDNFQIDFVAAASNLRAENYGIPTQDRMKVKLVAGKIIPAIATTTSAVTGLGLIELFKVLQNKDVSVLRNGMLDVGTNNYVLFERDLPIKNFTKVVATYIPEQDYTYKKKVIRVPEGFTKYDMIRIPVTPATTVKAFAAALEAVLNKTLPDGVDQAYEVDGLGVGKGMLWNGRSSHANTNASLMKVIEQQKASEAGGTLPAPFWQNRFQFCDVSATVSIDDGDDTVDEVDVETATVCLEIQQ
Description: Leishmania donovani Ubiquitin Activating Enzyme (LdE1). In kind it is functional. Particulars: 30 µM.

For experiment [3], the target named is AMP-activated protein kinase, AMPK (Homo sapiens) (UniProt P54646+O43741+P54619+Q9UGJ0+Q9Y478+Q13131+Q9UGI9). Kind of experiment: AMP-dependent Kinase enzyme assay. An in vitro enzyme assay that detects ADP turnover that is directly proportional to AMPK activity. This uses naive AMPK that is activated during the assay with MK-8722. In kind it is functional. Particulars: 30 µM.

Experiment [4] addresses Sialic acid-binding Ig-like lectin 9 (Homo sapiens) (UniProt Q9Y336). Kind of experiment: Hs-Siglec9 ALPHAscreen SOP 20170721. Particulars: 10 µM.
The next experiment has as its system Trypanosoma cruzi. Description: Trypanosoma cruzi phosphomannomutase and mannose-1-phosphate guanylyltransferase assay. It counts as functional. Particulars: 10 µM.
Experiment [5] concerns the target T2, Arginase-2, mitochondrial (Homo sapiens) (UniProt P78540).
T2 sequence (whole entry): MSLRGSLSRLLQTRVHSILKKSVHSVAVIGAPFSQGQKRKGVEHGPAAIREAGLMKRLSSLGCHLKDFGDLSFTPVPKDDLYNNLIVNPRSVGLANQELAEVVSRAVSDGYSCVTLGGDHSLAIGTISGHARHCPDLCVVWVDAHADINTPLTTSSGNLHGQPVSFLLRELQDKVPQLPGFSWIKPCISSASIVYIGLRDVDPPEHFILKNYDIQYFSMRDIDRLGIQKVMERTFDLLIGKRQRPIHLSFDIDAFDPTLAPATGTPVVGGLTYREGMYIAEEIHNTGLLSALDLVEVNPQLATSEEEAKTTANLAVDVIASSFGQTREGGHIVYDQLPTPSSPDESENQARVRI
Kind of experiment: in vitro enzyme assay to detect the production of urea directly proportional to the activity of Arginase II. Further: in the data most compounds retested in dose-response had high values. It counts as functional. Particulars: 33.3 µM.

Experiment [6] addresses T3, Proteasome subunit beta (Trypanosoma cruzi) (UniProt O96673).
T3 sequence (whole entry): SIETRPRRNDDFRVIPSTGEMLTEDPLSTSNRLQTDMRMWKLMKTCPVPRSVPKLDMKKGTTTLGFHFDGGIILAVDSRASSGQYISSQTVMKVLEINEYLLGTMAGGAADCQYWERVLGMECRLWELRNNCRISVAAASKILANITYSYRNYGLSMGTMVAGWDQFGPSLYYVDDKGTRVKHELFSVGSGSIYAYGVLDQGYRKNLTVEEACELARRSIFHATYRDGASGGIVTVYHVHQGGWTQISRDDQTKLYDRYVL
Description: Trypanosoma cruzi proteasome chymotrypsin-like activity (TcProtChymo) assay. Further: in the data most compounds retested in dose-response had high values. It counts as functional. Particulars: 9.37 µM.

The species named for the next experiment is Homo sapiens. Description: To identify inhibition of the IFN signalling (Jak-Stat) pathway via expression of an eGFP reporter gene under the control of an IFN-stimulated response element (ISRE) containing MxA promoter. It counts as functional. Particulars: 30 µM.
The target of experiment [7] is T4, Tyrosyl-tRNA synthetase, putative (Trypanosoma cruzi (strain CL Brener)) (UniProt Q4DSP6).
T4 sequence (whole entry): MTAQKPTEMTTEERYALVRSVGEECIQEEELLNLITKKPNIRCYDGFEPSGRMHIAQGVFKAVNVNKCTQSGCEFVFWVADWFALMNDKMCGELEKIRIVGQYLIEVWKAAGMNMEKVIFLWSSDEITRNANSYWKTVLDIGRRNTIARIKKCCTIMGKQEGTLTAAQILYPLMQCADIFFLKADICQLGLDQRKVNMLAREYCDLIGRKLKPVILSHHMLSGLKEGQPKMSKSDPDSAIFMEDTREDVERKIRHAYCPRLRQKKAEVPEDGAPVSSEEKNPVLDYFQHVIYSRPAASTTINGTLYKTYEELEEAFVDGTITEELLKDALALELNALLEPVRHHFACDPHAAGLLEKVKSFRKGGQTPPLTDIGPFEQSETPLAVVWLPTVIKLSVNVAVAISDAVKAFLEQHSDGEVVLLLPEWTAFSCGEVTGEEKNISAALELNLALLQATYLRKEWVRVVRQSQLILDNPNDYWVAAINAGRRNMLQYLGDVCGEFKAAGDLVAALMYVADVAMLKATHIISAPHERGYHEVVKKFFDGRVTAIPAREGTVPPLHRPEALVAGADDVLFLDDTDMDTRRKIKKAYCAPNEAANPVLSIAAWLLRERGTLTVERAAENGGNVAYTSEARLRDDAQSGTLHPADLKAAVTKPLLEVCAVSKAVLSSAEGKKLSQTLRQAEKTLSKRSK
Description: Trypanosoma cruzi tyrosyl tRNA synthetase (TcYRS) _High Tyrosine SOP. Further: in the data most compounds retested in dose-response had high values. It counts as functional. Particulars: 30 µM.

For experiment [8], the target named is T4, Tyrosyl-tRNA synthetase, putative (Trypanosoma cruzi (strain CL Brener)). Description: Trypanosoma cruzi tyrosyl tRNA synthetase (TcYRS) SOP. In kind it is functional. The following applies: 30 µM.
For experiment [9], the target named is Chromo domain-containing protein 1 (Saccharomyces cerevisiae (strain ATCC 204508 / S288c) (Baker's yeast)) (UniProt P32657). Kind of experiment: ScCHD-1 Enzyme Inhibition Assay. Further: in the data most compounds retested in dose-response had high values. In kind it is functional. The following applies: 30 µM.
Chain of Chromo domain-containing protein 1 (Saccharomyces cerevisiae (strain ATCC 204508 / S288c) (Baker's yeast)) (P32657 whole entry, the tested form may be a part): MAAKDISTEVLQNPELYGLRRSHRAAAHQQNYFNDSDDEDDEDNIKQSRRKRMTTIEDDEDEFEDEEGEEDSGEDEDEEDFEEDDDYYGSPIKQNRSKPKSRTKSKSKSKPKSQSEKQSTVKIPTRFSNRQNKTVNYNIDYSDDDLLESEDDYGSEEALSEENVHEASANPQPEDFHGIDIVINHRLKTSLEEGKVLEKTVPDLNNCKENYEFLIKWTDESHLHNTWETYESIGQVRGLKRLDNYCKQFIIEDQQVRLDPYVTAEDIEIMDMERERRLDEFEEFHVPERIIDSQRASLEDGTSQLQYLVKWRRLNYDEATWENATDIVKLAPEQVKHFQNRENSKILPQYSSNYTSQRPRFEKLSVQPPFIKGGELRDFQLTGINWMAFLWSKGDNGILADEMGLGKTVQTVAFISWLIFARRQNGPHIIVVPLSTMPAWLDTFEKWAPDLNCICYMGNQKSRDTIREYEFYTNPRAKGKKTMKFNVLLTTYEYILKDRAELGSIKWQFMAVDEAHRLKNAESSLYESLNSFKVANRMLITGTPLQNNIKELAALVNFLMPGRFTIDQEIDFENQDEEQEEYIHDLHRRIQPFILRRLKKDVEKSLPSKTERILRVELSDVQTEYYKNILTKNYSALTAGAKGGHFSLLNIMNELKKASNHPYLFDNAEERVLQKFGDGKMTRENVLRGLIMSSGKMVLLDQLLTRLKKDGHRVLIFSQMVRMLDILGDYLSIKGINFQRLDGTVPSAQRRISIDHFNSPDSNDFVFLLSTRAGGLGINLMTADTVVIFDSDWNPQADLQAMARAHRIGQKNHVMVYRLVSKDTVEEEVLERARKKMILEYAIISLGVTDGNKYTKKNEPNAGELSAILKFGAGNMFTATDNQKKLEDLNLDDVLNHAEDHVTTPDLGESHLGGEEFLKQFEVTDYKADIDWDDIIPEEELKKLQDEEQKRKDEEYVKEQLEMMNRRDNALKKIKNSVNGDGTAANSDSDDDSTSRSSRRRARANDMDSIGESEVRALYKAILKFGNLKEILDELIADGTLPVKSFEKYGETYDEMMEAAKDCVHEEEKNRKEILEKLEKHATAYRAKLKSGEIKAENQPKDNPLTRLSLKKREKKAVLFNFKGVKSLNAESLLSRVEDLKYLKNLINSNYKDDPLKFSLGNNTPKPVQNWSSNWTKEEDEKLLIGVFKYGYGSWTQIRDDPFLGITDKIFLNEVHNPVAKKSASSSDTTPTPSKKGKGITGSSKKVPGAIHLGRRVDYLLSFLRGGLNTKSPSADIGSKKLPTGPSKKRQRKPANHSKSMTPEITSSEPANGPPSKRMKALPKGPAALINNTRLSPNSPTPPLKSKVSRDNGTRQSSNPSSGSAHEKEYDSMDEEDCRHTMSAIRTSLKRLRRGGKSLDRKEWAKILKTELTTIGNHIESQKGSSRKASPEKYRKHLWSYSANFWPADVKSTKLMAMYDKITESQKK

SMILES strings stand for the structures. For some assays here: Potency and affinity values are given separately.

Chain of Protein translocase subunit SecA (Escherichia coli (strain K12)) (P10408 whole entry): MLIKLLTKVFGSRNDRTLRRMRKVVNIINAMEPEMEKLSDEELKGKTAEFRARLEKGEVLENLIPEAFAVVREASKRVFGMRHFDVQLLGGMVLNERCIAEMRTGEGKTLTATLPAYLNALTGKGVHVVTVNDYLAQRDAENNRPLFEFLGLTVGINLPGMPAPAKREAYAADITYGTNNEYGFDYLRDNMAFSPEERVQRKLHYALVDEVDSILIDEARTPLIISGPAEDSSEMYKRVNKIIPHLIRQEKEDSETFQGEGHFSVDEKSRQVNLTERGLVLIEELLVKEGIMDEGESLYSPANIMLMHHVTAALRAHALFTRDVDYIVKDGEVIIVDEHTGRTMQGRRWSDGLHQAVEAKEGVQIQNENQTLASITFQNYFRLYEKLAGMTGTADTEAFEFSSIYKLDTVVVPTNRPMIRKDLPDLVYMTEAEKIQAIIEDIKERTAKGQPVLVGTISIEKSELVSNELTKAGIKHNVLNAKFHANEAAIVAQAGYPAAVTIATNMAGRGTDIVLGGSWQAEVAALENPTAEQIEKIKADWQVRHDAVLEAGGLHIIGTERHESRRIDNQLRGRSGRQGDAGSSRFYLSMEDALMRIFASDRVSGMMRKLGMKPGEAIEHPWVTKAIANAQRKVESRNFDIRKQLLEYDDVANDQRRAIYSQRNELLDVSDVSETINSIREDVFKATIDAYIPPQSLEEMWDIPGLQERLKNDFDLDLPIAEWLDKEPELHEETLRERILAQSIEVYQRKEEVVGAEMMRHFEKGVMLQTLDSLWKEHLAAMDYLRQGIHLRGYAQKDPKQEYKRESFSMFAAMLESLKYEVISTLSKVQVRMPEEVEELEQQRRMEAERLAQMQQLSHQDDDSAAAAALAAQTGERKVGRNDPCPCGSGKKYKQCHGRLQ
Chain of Sialic acid-binding Ig-like lectin 9 (Homo sapiens) (Q9Y336 whole entry): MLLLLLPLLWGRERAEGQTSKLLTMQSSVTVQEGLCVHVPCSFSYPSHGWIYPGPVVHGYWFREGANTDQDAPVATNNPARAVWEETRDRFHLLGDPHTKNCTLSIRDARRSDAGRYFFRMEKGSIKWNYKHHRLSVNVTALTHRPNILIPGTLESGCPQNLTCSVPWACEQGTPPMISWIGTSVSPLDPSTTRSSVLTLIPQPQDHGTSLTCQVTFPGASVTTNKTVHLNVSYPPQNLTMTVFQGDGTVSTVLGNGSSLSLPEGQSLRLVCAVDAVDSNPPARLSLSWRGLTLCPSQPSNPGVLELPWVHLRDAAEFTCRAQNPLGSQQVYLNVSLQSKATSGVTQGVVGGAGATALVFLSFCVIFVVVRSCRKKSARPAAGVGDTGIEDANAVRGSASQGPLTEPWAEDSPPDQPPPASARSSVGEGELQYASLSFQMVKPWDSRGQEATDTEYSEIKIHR

Turning to `COc1cccc(CNCc2nnc3n2CC(C(F)(F)F)CC3)c1` (stereo not given), the Percent Effect in experiment [1] was 0.608%; in [2] it was -2.7%; in experiment [3], -0.757%; in experiment [4], 8.38%; with Trypanosoma cruzi it was 1.27%; in experiment [5], 45.4%. The Percent Effect is 5.92% in experiment [6]; 9.33% in the experiment listed under Homo sapiens; 6.45% in experiment [7]; 16.1% in experiment [8]; -13% in [9].

As for `Cc1noc(C)c1CN1CC2(CCN(C(=O)c3c[nH]cn3)C2)CC1=O` (stereo not given), the Percent Effect was -0.0681% in experiment [1]; 13.3% in experiment [2]; -2.8% in [3]; 13.2% in [4]; -3.48% in the experiment with Trypanosoma cruzi; -49.3% in [5]. Moreover, the Percent Effect is 17.8% in [6]; -2.42% in the experiment filed under Homo sapiens; 2.08% in experiment [7]; 17.5% in experiment [8]; -4.57% in [9].

In the case of `COCCc1noc(CN2CCN(CC(O)c3ccccc3)CC2)n1` (stereo not given), the Percent Effect in experiment [1] is -7.76%; in [2] it was 6.33%; in experiment [3], 4.46%; in [4], -0.576%; in the experiment on Trypanosoma cruzi it was -1.54%; in [5] it was 1.07%. Also, the Percent Effect in experiment [6] was 6.69%; in the experiment filed under Homo sapiens, 12%; in experiment [7], 11.5%; in experiment [8], 10.1%; in experiment [9] it was -14.9%.

Consider `Cn1ncc2c(=O)[nH]c(CN(Cc3ccco3)C3CCCC3)nc21`, for which the Percent Effect is -5.65% in experiment [1]; 23.4% in [2]; -6.78% in experiment [3]; 6.27% in experiment [4]; 2.81% in the experiment on Trypanosoma cruzi; -1.42% in experiment [5]. The Percent Effect in experiment [6] was 14.7%; in the experiment listed under Homo sapiens, 6.82%; in experiment [7], 2.91%; in [8], 24.4%; in [9] it was -9.65%.

With `CN(C)C(=O)CN1C[C@@H]2CC[C@H](C1)N(Cc1cc(F)ccc1F)C2`, the Percent Effect is -2.16% in experiment [1]; 5.48% in experiment [2]; 42.7% in [3]; 2.19% in experiment [4]; -9.13% with Trypanosoma cruzi; -2.79% in experiment [5]. Besides, the Percent Effect in experiment [6] is 20.6%; in the experiment filed under Homo sapiens, 15.6%; in experiment [7], 4.17%; in experiment [8], 6.17%; in experiment [9], -5.68%.

As for `CCc1cnc(N2C[C@H]3C[C@H](C(=O)N(C)C)[C@@H](C2)O3)nc1`, the Percent Effect in [1] was -0.24%; in experiment [2], 13.3%; in experiment [3], 0.237%; in experiment [4], 8.45%; with Trypanosoma cruzi, 0.579%; in experiment [5] it was -53.6%. The Percent Effect was 2.91% in experiment [6]; -12.6% in the experiment listed under Homo sapiens; 5.21% in experiment [7]; 10% in experiment [8]; -6.38% in experiment [9].

With `Cc1occc1C(=O)N1CCC2(CC1)NC(=O)CC2c1cnn(C)c1` (stereo not given), the Percent Effect in [1] was -3.16%; in experiment [2] it was 10.8%; in [3] it was -0.0675%; in [4], -1.75%; in the experiment with Trypanosoma cruzi, 1.86%; in experiment [5], 7.33%. Also, the Percent Effect in [6] was 9.41%; in the experiment listed under Homo sapiens, -9.35%; in experiment [7], 0%; in experiment [8], 12.8%; in experiment [9] it was 0.845%.

As to `CC1COCCN1Cc1nc(-c2cccs2)no1` (stereo not given), the Percent Effect in [1] was -2.46%; in experiment [2], 10.8%; in [3], 138%; in experiment [4], -4.28%; with Trypanosoma cruzi it was -3.49%; in experiment [5], -2.4%. For the same compound, the Percent Effect in experiment [6] was 11.5%; in the experiment filed under Homo sapiens, 13.2%; in [7], 4.43%; in experiment [8], 13.6%; in experiment [9], -7.61%.

As for `Cc1cc(CNCc2c(C)nn(C)c2N2CCOCC2)no1`, the Percent Effect in experiment [1] is -3.31%; in experiment [2] it was 10.5%; in experiment [3], -9.93%; in [4] it was 7.93%; in the experiment on Trypanosoma cruzi, 7.14%; in [5], 3.06%. The Percent Effect in [6] is 3.68%; in the experiment listed under Homo sapiens, -11.7%; in experiment [7] it was 3.43%; in experiment [8] it was 19.5%; in experiment [9] it was -11%.

Regarding `CN(C)c1ncnc2c1CCN(CC1CCCC1)CC2`, the Percent Effect is -3.48% in experiment [1]; 5.41% in experiment [2]; 5.95% in [3]; -2.79% in experiment [4]; -3.81% with Trypanosoma cruzi; -4.14% in [5]. Moreover, the Percent Effect in experiment [6] was 15.1%; in the experiment listed under Homo sapiens, -8.91%; in experiment [7] it was 4.32%; in experiment [8] it was 15.4%; in experiment [9], 1.8%.
